# Most compounds without a hit are left out; they make up all but 13% or so of the library.
# USP10 block: blocks human USP10 ubiquitin-rhodamine cleavage. AID 1645856. purified USP10, Ub-rhodamine fluorescence, 60 min. inhibition, % at 20 µM. Q14694. 47,000 tested, 1.1% active
# Target sequence (Q14694 whole entry, looked up): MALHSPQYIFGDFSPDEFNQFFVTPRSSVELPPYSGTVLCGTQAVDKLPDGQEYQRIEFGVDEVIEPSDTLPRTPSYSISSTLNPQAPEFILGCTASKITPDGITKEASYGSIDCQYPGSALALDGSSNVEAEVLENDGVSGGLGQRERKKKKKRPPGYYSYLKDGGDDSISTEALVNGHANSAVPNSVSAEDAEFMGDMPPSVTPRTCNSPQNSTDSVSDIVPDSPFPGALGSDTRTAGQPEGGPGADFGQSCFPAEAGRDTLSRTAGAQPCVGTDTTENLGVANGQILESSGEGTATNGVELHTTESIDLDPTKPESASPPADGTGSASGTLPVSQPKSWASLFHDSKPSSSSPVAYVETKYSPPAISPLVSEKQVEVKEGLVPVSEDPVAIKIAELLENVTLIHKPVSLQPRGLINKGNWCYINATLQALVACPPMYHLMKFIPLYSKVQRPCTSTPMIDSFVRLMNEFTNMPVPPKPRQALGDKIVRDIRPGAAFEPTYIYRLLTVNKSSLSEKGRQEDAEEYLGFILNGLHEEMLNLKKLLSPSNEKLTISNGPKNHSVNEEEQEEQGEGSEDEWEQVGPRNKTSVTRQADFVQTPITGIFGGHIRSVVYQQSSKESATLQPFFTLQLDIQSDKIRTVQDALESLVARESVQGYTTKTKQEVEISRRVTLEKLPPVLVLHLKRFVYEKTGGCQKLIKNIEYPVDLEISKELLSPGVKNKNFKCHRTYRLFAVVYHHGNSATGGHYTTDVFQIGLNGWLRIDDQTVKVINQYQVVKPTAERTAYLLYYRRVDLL
# USP8 inh: blocks human USP8 ubiquitin-rhodamine cleavage | P40818 | inhibition, % at 20 µM | purified USP8, Ub-rhodamine cleavage fluorescence, 30 min | 47,000 tested, 4.2% active
# USP30 block: human USP30 deubiquitinase inhibition. purified USP30, Ub-rhodamine cleavage fluorescence. 47,000 tested, 5.3% active. Q70CQ3. inhibition, % at 25 µM
# OTUD3 inh: inhibitors of human OTUD3 deubiquitinase | Q5T2D3 | purified OTUD3, Ub-rhodamine fluorescence, 2 h | inhibition, % at 25 µM | 47,000 tested, 0.7% active
# USP28 inh: inhibitors of human USP28 deubiquitinase; Q96RU2; purified USP28, Ub-rhodamine cleavage fluorescence, 30 min; inhibition, % at 25 µM; 47,000 tested, 3% active; AID 1645857
# USP17 block: inhibitors of human USP17 deubiquitinase; A8MUK1; purified USP17, Ub-rhodamine cleavage fluorescence, 3 h; inhibition, % at 50 µM; 47,000 tested, 6.5% active; AID 1645855
# Hits are given with their value; - = inactive; . = no result shown. Rule as the data show it: active = inhibition above about 30%; inactive = the rest.
SMILES,USP10 block,USP8 inh,USP30 block,OTUD3 inh,USP28 inh,USP17 block
C[C@@H](c1ccccc1)N1C(=O)N[C@@H](CCC(=O)Nc2ccc3c(c2)OCO3)C1=O,-,52,-,-,-,-
COc1ccc(C)cc1NC(=O)c1cc2ccccc2cc1OCC(=O)N1CCCC1,-,-,-,-,-,-
Cc1cn2c(=O)cc(COc3ccc(C(C)C)cc3)nc2s1,-,-,-,-,-,-
Cc1nc(-c2ccc(-n3cc(C(=O)Nc4cccc(F)c4)c(C)n3)cc2)no1,-,-,-,-,-,51
Cc1ccc(S(=O)(=O)NCC(=O)OC(C(=O)Nc2cc(C)ccc2C)c2ccccc2)cc1 (centres undefined),-,-,46.8,-,-,50.8
COc1ccc2c(C)c(CCC(=O)N3CCN(c4ccccc4)CC3)c(=O)oc2c1,-,-,-,-,-,-
O=C(/C=C/c1ccco1)Nc1nc2c(s1)COCC2,-,-,-,-,-,-
Cc1nn(-c2ccccc2)c2c1nc(CCC(=O)NCc1ccccc1F)c(=O)n2C,-,-,42.8,-,-,-
COc1ccc(C2CC(=O)N(CC(=O)Nc3ccc(NC(C)=O)cc3)c3ccccc3S2)cc1OC (centres undefined),-,-,.,-,.,36.9
CN(C)c1ncc(-c2cccc(C(N)=O)c2)c(C2CCCCN2)n1 (centres undefined),-,-,-,-,-,-
Cc1ccc(CNC(=O)NC2CCN(c3ccccc3)C2=O)cc1 (centres undefined),-,32,33,-,-,-
O=C1NC2(CCN(C(=O)NCc3ccccc3)CC2)Nc2cc(Cl)ccc21,-,-,-,-,-,-
O=C(COC(=O)c1ccc(Cl)cc1)Nc1ccc2[nH]c(=O)[nH]c2c1,-,34.1,74.0,-,31.0,-
Cc1cc(C)n2cnc(C#N)c2n1,-,-,-,-,-,-
Cn1c(=O)cc(SCC(=O)NC2CCN(Cc3ccccc3)CC2)c2ccc(Cl)cc21,-,-,50,-,-,34
O=C(COc1ccc(Cl)cc1Cl)Nc1ccc2[nH]c(=O)[nH]c2c1,31.0,51.2,66.2,-,46.5,35.4
O=C(Cn1nc2ccc(C(=O)NCc3ccccc3)cn2c1=O)Nc1ccc2c(c1)OCO2,-,-,-,-,-,52
CN1C(=O)CC[C@]2(C(=O)NCCc3cccnc3)CCCC[C@@H]12,-,-,-,-,-,-
CC(C)c1cc2c(c(O)c1O)[C@@]13CCCC(C)(C)[C@@H]1C[C@@H]2OC3=O,-,-,-,-,33,74
O=C(O)CCNC(=O)C1CCC(Cn2cnc3ccccc3c2=O)CC1 (centres undefined),-,-,-,-,-,-
O=C(Nc1c(C(=O)N2CCCCCC2)oc2ccccc12)C1CCCC1,-,32,-,-,-,-
O=C(NCc1ccc(Cl)cc1)c1noc2c1CCc1sccc1-2,-,75,-,-,-,-
CCOC(=O)c1cc2c(ccn2C)n1Cc1cccc2ccccc12,-,86.7,-,-,-,54.0
COc1cc(O)c2c(=O)c(-c3ccc(O)cc3)coc2c1,-,35,-,-,30,73
Cc1oc(-c2ccccc2F)nc1CS(=O)(=O)CC(=O)NCc1ccccc1Cl,-,-,-,-,-,45.5
SMILES,USP10 block,USP8 inh,USP30 block,OTUD3 inh,USP28 inh,USP17 block
FC(F)(F)c1cccc(SCCOc2ccccc2)c1,-,-,-,-,-,-
COc1ccc(NCc2cc(=O)[nH]c3ccccc23)cc1,-,-,37,-,-,-
CC(=O)Nc1c(-c2ccc3c(c2)OCO3)c(=O)c2ccccc2n1C,-,-,49,-,-,-
CC(C)Cc1nc2sc3c(SCC(=O)NC(c4ccccc4)c4ccccc4)ncnc3c2c2c1CCC2,-,-,-,-,-,-
Cn1c(=O)c(C(=O)Nc2ccc(F)cc2)cc2cccnc21,-,-,-,-,-,-
CC1=C(c2ccc(C)c(C)c2)S(=O)(=O)NC1=NCC(=O)NCc1ccccc1,-,-,.,-,.,-
CCCn1c(=O)c2nscc2n(CC(=O)Nc2ccc(F)c(F)c2)c1=O,-,-,-,-,-,-
CCN1CCC2(CC1)N=C(c1ccc3c(c1)OCO3)CC(c1ccccc1O)N2 (centres undefined),-,34,-,-,-,-
O=C(C1CC1)N1CCc2cc(S(=O)(=O)NCC3COc4ccccc4O3)ccc21 (centres undefined),-,-,-,-,-,-
Cc1nc(C2CCCN2C(=O)c2ccnn2C)nc2c1CC(=O)N2Cc1ccc(F)cc1 (centres undefined),-,40,-,-,-,-
Cc1cc(OCC(=O)Nc2ccccc2C(=O)Nc2ccccc2)ccc1Cl,35,-,-,-,-,-
COc1ccc(-c2nc(-c3ccc(OC)cc3)c(S(=O)(=O)CC(=O)Nc3ccc(F)cc3)[nH]2)cc1,-,-,30.0,-,-,-
COC(=O)c1ccc(C(=O)OC)c(N2C(=O)CSCC2=O)c1,-,36,49,-,-,-
Cc1cc2n(n1)CCCN2C(=O)CCC(=O)Nc1ccccc1C(=O)c1ccccc1,-,-,-,-,-,.
O=C(Nc1ccc(F)cc1)C1=CCN(Cc2ccccc2F)CC1,-,-,-,-,-,-
O=C(COc1ccc2ccccc2c1)Nc1ccc2c(c1)CCC2,-,-,-,-,-,-
O=C(Nc1ccc(F)cc1)c1cn(CC(O)c2ccc3c(c2)OCO3)nn1 (centres undefined),-,-,-,-,-,-
Cc1ccc(NC(=O)c2ccccc2NC(=O)COc2cc(C)cc(C)c2)cc1,-,-,-,-,-,-
COc1ccc(CNc2nc3c(c(=O)n2C)CN(C(=O)C2CCC(=O)N2)CC3)cc1 (centres undefined),-,-,-,-,-,-
Cc1cc(-c2cc(C)[nH]n2)nc(C2CCN(S(=O)(=O)N(C)C)CC2)n1,-,-,-,-,-,-
COc1ccccc1N1CCN(C(=O)CSc2cc(=O)n(C)c3ccccc23)CC1,-,-,32,-,-,-
CCn1cc(C(=O)O)c(S(=O)(=O)N2CCCCCC2)n1,-,-,-,-,-,-
CC1CC(C)CN(C(=O)CCc2nnc3ccc(N4CCCC4)nn23)C1 (centres undefined),-,-,31,-,-,-
COC(=O)c1cc2c(ccn2C)n1Cc1ccccc1OC,-,69.6,-,-,-,-
Nc1nc2c(cc1C(=O)N1CCCC1)CN(S(=O)(=O)c1ccc(F)cc1)CC2,-,-,-,-,-,-
c1ccc(-n2nnc(-c3noc(-c4ccncc4)n3)c2-c2ccncc2)cc1,-,-,-,-,-,-
N#Cc1cccc(NC(=O)N2CCC(CCOc3ccccc3)CC2)c1,-,-,32.9,-,-,-

# Assay outcomes: PubChem BioAssay, Buhrlage Lab, Dana-Farber Cancer Institute and Novartis Institutes for BioMedical Research (Cambridge, Mass)
